# Assay results from PMC7862700, “An all-to-all approach to the identification of sequence-specific readers for epigenetic DNA modifications on cytosine”.
# What was measured:
# Assay in all cases: DAPPL (digital affinity profiling via proximity ligation, sequencing); 10 mM Tris-HCl pH 7.5, 50 mM NaCl, 1 mM DTT, 4% glycerol, room temperature, 30 min; GST-TFs on glutathione beads, 16-mer random dsDNA library, 0.1% formaldehyde crosslink after washing; high values mean tight binding
# FLI1 = biological target: T1, FLI1 (Homo sapiens, UniProt Q01543 1-452); details: protein: recombinant; tags: N-terminal GST; dsDNA, one strand shown
# T1 sequence: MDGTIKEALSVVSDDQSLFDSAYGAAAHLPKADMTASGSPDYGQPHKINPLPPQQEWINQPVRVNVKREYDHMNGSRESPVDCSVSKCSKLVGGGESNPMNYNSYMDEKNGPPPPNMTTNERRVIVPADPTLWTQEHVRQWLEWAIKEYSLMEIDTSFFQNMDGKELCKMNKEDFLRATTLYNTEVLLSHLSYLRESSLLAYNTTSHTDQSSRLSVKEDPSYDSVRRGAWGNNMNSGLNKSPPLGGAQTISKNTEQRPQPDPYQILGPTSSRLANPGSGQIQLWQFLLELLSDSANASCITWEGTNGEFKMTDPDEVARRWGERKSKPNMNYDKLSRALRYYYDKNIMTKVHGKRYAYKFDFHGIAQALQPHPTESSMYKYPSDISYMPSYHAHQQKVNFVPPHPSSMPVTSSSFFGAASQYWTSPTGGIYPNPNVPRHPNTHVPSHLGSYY
# Outline: (§1)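 Human transcription factors fused to GST were expressed in yeast, captured on glutathione beads, given DNA barcodes and pooled with a GST-only negative control. Pools were incubated with 200 nmole of a 16-mer random double-stranded DNA library in Tris/NaCl/DTT/glycerol buffer at room temperature for 30 min. They were then washed, crosslinked with 0.1% formaldehyde, proximity-ligated (BsaI/T4 ligase, 1 h, 37 °C), PCR-amplified and sequenced on an Illumina NextSeq500. Binding signal is each 6-mer's read frequency for a factor divided by its frequency for the GST control.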
# ELK1 = biological target: T2, ELK1 (Homo sapiens, UniProt P19419 1-428); details: protein: recombinant; tags: N-terminal GST; dsDNA, one strand shown
# T2 sequence: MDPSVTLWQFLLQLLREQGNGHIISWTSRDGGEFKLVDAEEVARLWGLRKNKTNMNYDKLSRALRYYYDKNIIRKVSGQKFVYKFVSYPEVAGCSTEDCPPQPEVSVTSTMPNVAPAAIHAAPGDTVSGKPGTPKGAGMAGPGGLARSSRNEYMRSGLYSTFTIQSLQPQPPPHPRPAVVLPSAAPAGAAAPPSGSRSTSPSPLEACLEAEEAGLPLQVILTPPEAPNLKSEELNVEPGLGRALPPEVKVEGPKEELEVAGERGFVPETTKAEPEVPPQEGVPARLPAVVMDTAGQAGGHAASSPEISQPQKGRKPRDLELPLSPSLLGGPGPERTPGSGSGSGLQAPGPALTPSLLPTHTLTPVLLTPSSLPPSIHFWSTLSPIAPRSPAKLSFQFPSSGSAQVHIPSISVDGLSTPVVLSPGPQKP
# Outline: as §1
# GABPA = biological target: T3, GABPA (Homo sapiens, UniProt Q06546 1-454); details: protein: recombinant; tags: N-terminal GST; dsDNA, one strand shown
# T3 sequence: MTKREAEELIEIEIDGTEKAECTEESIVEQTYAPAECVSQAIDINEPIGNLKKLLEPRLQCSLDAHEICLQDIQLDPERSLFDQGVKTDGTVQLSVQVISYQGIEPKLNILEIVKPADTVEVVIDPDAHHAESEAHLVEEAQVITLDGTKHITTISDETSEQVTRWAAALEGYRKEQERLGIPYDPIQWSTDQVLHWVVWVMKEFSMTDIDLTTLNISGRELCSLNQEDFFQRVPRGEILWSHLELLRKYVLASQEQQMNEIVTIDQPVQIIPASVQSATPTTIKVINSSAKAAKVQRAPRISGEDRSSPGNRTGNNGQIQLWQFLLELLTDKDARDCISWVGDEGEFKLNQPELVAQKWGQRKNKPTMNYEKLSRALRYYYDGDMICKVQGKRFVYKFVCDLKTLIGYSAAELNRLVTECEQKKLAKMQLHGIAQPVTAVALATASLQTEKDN
# Outline: as §1
# ERG = biological target: T4, ERG (Homo sapiens, UniProt P11308 1-479); details: protein: recombinant; tags: N-terminal GST; dsDNA, one strand shown
# T4 sequence: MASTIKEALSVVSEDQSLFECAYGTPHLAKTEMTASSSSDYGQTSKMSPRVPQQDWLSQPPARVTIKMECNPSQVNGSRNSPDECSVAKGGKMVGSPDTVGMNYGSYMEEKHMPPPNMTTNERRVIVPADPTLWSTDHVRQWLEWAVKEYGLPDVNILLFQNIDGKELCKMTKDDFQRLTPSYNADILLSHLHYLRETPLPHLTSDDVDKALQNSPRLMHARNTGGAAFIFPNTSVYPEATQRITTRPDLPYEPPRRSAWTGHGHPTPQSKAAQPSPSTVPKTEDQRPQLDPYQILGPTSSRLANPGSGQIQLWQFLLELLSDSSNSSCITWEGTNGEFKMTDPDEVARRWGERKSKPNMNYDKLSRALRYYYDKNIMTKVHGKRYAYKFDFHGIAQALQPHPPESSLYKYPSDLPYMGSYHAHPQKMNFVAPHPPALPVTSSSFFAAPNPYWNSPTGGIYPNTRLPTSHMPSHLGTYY
# Outline: as §1
# ELF1 = ELF1 (Homo sapiens, UniProt P32519 1-619); details: protein: recombinant; tags: N-terminal GST; dsDNA, one strand shown
# Outline: as §1
# EHF = biological target: T5, EHF (Homo sapiens, UniProt Q9NZC4 1-300); details: protein: recombinant; tags: N-terminal GST; dsDNA, one strand shown
# T5 sequence: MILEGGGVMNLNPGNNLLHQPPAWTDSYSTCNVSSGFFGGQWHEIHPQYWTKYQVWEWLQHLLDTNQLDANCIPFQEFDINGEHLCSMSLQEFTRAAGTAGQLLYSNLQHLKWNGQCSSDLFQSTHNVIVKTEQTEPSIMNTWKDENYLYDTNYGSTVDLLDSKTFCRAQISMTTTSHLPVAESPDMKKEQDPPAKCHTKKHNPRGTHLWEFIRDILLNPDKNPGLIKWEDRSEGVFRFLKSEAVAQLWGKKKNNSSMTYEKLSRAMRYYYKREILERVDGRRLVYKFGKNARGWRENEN
# Outline: as §1
# SPI1 = SPI1 (Homo sapiens, UniProt P17947 1-270); details: protein: recombinant; tags: N-terminal GST; dsDNA, one strand shown
# Outline: as §1
# SPIB = SPIB (Homo sapiens, UniProt Q01892 1-262); details: protein: recombinant; tags: N-terminal GST; dsDNA, one strand shown
# Outline: as §1
# ELK3 = biological target: T6, ELK3 (Homo sapiens, UniProt P41970 1-407); details: protein: recombinant; tags: N-terminal GST; dsDNA, one strand shown
# T6 sequence: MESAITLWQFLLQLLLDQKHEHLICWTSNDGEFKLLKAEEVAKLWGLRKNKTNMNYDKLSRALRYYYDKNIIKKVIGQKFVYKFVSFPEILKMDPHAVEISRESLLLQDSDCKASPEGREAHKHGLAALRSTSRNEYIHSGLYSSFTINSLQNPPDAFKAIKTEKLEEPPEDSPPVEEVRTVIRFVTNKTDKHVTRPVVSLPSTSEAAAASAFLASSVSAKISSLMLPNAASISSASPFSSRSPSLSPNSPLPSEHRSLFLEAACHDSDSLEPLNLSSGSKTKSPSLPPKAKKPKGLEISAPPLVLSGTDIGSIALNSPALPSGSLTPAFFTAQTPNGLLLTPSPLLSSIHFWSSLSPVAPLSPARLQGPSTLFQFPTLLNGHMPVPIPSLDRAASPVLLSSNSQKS
# Outline: as §1
# FEV = biological target: T7, FEV (Homo sapiens, UniProt Q99581 1-238); details: protein: recombinant; tags: N-terminal GST; dsDNA, one strand shown
# T7 sequence: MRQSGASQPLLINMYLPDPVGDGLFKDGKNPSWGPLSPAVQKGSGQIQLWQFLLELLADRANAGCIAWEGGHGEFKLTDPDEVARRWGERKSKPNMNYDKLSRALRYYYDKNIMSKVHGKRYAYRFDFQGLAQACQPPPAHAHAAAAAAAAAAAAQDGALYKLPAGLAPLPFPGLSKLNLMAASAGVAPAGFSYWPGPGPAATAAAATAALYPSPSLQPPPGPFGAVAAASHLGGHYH
# Outline: as §1
# ETV5 = ETV5 (Homo sapiens, UniProt P41161 1-510); details: protein: recombinant; tags: N-terminal GST; dsDNA, one strand shown
# Outline: as §1
# HSF1 = HSF1 (Homo sapiens, UniProt Q00613 1-529); details: protein: recombinant; tags: N-terminal GST; chain copies: 3; dsDNA, one strand shown
# Outline: as §1
# SPIC = biological target: T8, SPIC (Homo sapiens, UniProt Q8N5J4 1-248); details: protein: recombinant; tags: N-terminal GST; dsDNA, one strand shown
# T8 sequence: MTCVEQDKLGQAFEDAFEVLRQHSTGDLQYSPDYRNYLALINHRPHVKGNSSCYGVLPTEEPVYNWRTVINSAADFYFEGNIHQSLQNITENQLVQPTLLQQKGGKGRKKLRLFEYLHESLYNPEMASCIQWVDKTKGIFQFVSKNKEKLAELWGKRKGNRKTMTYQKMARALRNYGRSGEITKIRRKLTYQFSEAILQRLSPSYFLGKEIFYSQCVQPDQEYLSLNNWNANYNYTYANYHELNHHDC
# Outline: as §1
# ELF4 = ELF4 (Homo sapiens, UniProt Q99607 1-663); details: protein: recombinant; tags: N-terminal GST; dsDNA, one strand shown
# Outline: as §1
# ELK4 = biological target: T9, ELK4 (Homo sapiens, UniProt P28324-2 1-405); details: protein: recombinant; tags: N-terminal GST; dsDNA, one strand shown
# T9 sequence: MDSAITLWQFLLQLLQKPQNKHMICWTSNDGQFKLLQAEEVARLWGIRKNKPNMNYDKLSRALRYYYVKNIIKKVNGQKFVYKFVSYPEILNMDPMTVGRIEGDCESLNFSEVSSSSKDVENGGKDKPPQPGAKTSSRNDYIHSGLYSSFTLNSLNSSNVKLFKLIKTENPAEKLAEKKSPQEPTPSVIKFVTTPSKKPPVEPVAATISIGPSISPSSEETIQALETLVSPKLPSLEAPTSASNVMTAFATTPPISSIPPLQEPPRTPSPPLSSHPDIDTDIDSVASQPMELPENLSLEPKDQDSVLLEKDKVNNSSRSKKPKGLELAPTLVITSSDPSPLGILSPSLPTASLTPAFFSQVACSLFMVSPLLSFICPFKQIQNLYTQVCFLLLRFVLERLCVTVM
# Outline: as §1
# ETV2 = biological target: T10, ETV2 (Homo sapiens, UniProt O00321 1-342); details: protein: recombinant; tags: N-terminal GST; dsDNA, one strand shown
# T10 sequence: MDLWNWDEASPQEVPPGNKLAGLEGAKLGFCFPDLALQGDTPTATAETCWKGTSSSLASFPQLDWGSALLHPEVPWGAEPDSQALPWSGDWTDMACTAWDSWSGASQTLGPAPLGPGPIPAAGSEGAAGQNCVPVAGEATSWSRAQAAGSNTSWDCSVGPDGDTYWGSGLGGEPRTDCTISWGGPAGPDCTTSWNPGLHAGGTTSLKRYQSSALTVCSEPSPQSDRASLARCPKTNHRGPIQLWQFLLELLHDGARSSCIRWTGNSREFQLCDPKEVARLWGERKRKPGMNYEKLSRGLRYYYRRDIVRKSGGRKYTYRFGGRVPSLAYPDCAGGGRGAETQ
# Outline: as §1
# ELF3 = biological target: T11, ELF3 (Homo sapiens, UniProt P78545 1-371); details: protein: recombinant; tags: N-terminal GST; dsDNA, one strand shown
# T11 sequence: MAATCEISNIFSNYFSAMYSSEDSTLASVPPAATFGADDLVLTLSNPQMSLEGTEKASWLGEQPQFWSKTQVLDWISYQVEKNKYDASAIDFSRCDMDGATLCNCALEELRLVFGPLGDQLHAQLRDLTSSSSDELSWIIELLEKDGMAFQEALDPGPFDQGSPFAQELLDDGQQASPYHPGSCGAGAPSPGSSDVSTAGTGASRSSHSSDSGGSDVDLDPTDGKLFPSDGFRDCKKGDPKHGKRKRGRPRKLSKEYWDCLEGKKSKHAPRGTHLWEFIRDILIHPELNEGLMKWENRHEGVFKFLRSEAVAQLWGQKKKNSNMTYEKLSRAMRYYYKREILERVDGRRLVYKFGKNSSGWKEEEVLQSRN
# Outline: as §1
# CRX = CRX (Homo sapiens, UniProt O43186 1-299); details: protein: recombinant; tags: N-terminal GST; dsDNA, one strand shown
# Outline: as §1
# ETV1 = ETV1 (Homo sapiens, UniProt P50549 1-477); details: protein: recombinant; tags: N-terminal GST; dsDNA, one strand shown
# Outline: as §1
# ETV1, sequence (P50549 whole entry): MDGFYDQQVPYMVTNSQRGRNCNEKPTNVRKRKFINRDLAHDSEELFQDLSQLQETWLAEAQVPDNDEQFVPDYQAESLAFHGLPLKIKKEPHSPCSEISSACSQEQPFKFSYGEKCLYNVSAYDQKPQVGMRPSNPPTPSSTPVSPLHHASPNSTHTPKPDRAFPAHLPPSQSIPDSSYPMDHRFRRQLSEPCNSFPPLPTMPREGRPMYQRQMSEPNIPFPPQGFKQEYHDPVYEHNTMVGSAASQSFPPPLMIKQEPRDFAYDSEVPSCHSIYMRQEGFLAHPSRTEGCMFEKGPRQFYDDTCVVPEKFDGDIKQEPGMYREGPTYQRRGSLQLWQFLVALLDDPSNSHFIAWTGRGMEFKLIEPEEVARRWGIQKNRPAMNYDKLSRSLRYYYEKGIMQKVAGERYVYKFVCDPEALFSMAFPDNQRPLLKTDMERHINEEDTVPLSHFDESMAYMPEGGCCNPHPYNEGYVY
# HSF1, sequence (Q00613 whole entry): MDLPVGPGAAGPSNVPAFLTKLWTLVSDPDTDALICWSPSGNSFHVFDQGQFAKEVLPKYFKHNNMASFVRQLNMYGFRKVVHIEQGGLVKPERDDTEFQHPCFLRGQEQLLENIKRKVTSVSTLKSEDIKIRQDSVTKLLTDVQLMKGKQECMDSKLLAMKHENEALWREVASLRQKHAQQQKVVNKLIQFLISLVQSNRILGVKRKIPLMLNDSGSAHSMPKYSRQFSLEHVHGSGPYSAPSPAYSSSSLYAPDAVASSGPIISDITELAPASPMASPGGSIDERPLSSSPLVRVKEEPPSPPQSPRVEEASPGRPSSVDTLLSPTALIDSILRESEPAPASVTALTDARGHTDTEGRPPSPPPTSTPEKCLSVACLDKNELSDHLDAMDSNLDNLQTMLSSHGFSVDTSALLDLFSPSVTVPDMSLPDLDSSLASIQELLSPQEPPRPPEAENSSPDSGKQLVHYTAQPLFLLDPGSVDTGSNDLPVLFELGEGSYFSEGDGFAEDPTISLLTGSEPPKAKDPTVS
# ELF1, sequence (P32519 whole entry): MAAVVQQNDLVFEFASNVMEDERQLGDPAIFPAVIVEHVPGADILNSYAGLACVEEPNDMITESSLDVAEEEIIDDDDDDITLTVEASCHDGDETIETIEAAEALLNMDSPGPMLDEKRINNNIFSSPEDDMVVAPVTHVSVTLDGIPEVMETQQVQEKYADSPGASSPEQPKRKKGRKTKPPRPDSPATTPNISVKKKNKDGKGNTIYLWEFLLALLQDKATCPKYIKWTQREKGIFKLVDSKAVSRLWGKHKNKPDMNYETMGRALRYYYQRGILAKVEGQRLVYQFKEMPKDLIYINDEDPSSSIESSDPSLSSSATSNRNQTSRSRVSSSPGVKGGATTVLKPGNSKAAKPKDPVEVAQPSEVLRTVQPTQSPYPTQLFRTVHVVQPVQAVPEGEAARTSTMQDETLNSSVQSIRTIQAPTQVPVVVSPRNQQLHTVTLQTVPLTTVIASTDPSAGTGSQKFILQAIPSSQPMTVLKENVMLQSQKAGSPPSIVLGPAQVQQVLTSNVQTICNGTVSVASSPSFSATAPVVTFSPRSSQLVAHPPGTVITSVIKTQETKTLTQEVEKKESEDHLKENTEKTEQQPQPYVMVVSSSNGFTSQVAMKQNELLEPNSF
# ELF4, sequence (Q99607 whole entry): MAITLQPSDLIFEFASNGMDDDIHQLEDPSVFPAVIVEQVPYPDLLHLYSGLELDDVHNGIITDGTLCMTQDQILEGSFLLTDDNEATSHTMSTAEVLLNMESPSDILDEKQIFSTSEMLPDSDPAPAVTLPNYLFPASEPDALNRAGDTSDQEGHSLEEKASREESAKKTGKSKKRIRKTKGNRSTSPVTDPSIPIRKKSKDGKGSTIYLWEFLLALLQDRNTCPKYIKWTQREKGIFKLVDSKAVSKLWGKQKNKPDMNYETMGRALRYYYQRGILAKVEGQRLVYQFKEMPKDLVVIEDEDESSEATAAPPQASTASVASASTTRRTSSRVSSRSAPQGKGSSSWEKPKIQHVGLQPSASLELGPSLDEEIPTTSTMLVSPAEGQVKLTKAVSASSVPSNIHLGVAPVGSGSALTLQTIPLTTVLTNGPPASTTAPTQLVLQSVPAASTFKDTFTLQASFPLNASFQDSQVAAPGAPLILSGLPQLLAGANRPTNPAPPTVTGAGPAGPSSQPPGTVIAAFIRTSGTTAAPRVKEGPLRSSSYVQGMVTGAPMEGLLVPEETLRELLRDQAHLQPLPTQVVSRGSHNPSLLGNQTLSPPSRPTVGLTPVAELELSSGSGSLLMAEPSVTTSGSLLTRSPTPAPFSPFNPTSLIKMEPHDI
# SPIB, sequence (Q01892 whole entry): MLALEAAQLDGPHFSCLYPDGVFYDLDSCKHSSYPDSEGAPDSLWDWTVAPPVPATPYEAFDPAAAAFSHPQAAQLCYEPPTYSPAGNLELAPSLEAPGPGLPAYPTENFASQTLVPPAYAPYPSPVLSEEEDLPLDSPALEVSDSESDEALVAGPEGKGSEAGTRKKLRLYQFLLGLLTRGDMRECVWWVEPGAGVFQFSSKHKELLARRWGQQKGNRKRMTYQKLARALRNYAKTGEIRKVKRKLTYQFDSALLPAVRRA
# ETV5, sequence (P41161 whole entry): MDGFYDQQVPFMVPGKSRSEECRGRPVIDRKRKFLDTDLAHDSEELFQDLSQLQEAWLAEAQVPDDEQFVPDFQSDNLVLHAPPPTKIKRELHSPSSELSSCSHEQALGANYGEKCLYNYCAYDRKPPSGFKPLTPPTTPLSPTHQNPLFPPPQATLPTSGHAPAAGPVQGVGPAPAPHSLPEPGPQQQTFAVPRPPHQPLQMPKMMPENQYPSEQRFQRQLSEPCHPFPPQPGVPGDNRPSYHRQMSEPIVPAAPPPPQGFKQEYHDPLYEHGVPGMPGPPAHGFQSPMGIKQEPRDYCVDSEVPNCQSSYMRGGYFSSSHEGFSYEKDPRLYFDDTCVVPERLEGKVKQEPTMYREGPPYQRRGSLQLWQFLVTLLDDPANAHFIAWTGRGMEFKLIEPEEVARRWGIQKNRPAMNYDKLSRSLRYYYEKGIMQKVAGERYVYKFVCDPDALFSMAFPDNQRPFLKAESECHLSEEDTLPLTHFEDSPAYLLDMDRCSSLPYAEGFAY
# CRX, sequence (O43186 whole entry): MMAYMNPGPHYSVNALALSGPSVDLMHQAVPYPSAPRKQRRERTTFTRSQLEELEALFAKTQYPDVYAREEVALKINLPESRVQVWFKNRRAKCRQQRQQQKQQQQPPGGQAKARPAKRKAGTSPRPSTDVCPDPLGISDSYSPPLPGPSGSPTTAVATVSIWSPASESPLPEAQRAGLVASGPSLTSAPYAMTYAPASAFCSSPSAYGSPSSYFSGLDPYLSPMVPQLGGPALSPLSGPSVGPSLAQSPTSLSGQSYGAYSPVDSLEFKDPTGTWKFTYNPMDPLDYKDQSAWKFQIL
sequence,measurement,setting,value
TTACCA,binding signal,FLI1,"1.12 fold enrichment (6-mer frequency, TF over GST control)"
same,binding signal,ELK1,"1.06 fold enrichment (6-mer frequency, TF over GST control)"
same,binding signal,GABPA,"1.04 fold enrichment (6-mer frequency, TF over GST control)"
same,binding signal,ERG,"1.11 fold enrichment (6-mer frequency, TF over GST control)"
same,binding signal,ELF1,"1.13 fold enrichment (6-mer frequency, TF over GST control)"
same,binding signal,EHF,"1.03 fold enrichment (6-mer frequency, TF over GST control)"
same,binding signal,SPI1,"1.11 fold enrichment (6-mer frequency, TF over GST control)"
same,binding signal,SPIB,"1.12 fold enrichment (6-mer frequency, TF over GST control)"
same,binding signal,ELK3,"1.14 fold enrichment (6-mer frequency, TF over GST control)"
same,binding signal,FEV,"1.09 fold enrichment (6-mer frequency, TF over GST control)"
same,binding signal,ETV5,"1.04 fold enrichment (6-mer frequency, TF over GST control)"
same,binding signal,HSF1,"1.47 fold enrichment (6-mer frequency, TF over GST control)"
same,binding signal,SPIC,"1.09 fold enrichment (6-mer frequency, TF over GST control)"
same,binding signal,ELF4,"1.04 fold enrichment (6-mer frequency, TF over GST control)"
same,binding signal,ELK4,"1.04 fold enrichment (6-mer frequency, TF over GST control)"
same,binding signal,ETV2,"1.13 fold enrichment (6-mer frequency, TF over GST control)"
same,binding signal,ELF3,"1.1 fold enrichment (6-mer frequency, TF over GST control)"
same,binding signal,CRX,"1.74 fold enrichment (6-mer frequency, TF over GST control)"
same,binding signal,ETV1,"1.05 fold enrichment (6-mer frequency, TF over GST control)"
